Source: PMC5540273 (PLoS ONE, 2017)

Assays:
Settings in all cases: concentration: 1 μM, replicates: in singlicate; n = 1
[1] = tested on: EPHA7
[2] = tested on: EPHA8
[3] = tested on: EPHB1
[4] = tested on: EPHB2
[5] = tested on: EPHB3
[6] = tested on: EPHB4
[7] = tested on: EPHB6
[8] = tested on: ERBB2
[9] = tested on: ERBB3
[10] = tested on: ERBB4
[11] = tested on: T1, ERK1
T1 construct: gene MAPK3

[12] = tested on: T2, ERK2
T2 construct: gene MAPK1

[13] = tested on: T3, ERK3
T3 construct: gene MAPK6

[14] = tested on: T4, ERK4
T4 construct: gene MAPK4

[15] = tested on: T5, ERK5
T5 construct: gene MAPK7

[16] = tested on: T6, ERK8
T6 construct: gene MAPK15

[17] = tested on: ERN1
[18] = tested on: T7, FAK
T7 construct: gene PTK2

[19] = tested on: FER
[20] = tested on: FES
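Also: KINOMEscan kinase panel screen.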

Compound | %Inh [1] | %Inh [2] | %Inh [3] | %Inh [4] | %Inh [5] | %Inh [6] | %Inh [7] | %Inh [8] | %Inh [9] | %Inh [10] | %Inh [11] | %Inh [12] | %Inh [13] | %Inh [14] | %Inh [15] | %Inh [16] | %Inh [17] | %Inh [18] | %Inh [19] | %Inh [20]
O=C(Nc1c(F)cccc1F)c1cc(C(=O)c2ccccc2F)c[nH]1 [GSK1326180] | 0% | 0% | 4% | 0% | 6% | 0% | 0% | 35% | 20% | 0% | 8% | 3% | 9% | 0% | 0% | 0% | 0% | 0% | 0% | 0%
Fc1cc(Cl)ccc1Nc1ccnc2cc(-c3ccc(CN4CCOCC4)o3)ccc12 [GW560109] | 59% | 90.2% | 50% | 44% | 15% | 55% | 91.7% | 34% | 80% | 25% | 12% | 0% | 0% | 0% | 0% | 19% | 16% | 0% | 6% | 0%
COc1cc(Nc2ccnc3cc(-c4ccncc4)ccc23)cc(OC)c1OC.Cl [GW494610] | 0% | 99.2% | 74% | 57% | 0% | 50% | 98% | 49% | 50% | 5% | 0% | 0% | 5% | 0% | 0% | 22% | 10% | 0% | 26% | 0%
Cc1ccc(-c2ccc3occ(-c4ccc(S(C)=O)cc4)c3c2)nn1 (centres unmarked) | 0% | 0% | 0% | 14% | 14% | 6% | 0% | 0% | 0% | 3% | 0% | 7% | 0% | 0% | 0% | 1% | 1% | 0% | 0% | 5%
COc1ccc(C)c(Nc2ccnc(Nc3ccc(-c4cnc[nH]4)cc3)n2)c1.Cl [GW784041] | 6% | 26% | 14% | 21% | 17% | 60% | 69% | 0% | 89% | 0% | 0% | 9% | 16% | 0% | 0% | 4% | 0% | 0% | 2% | 2%
Cl.Cl.NC(CNC(=O)c1cc(Br)c(-c2ccnc3[nH]ccc23)s1)c1ccccc1 (centres unmarked) [GSK1322949] | 10% | 24% | 27% | 15% | 0% | 3% | 75% | 24% | 18% | 0% | 4% | 0% | 4% | 27% | 0% | 24% | 13% | 83% | 10% | 0%
O=C(Nc1n[nH]c2nc(-c3ccccc3O)ccc12)C1CC1 [SB-711880] | 58% | 37% | 0% | 0% | 0% | 0% | 53% | 0% | 0% | 0% | 0% | 0% | 0% | 0% | 0% | 82% | 0% | 0% | 0% | 0%
Cc1ccc(O)cc1Nc1ccnc2cc(-c3ccc(CN4CCCCC4)o3)ccc12 [GW557777] | 0% | 99.7% | 100% | 98.9% | 95.3% | 99.7% | 83% | 0% | 7% | 0% | 0% | 0% | 0% | 8% | 20% | 0% | 23% | 0% | 11% | 7%
CCNc1nccc(-c2c(-c3ccc(F)cc3)ncn2C2CCN(C)CC2)n1 | 0% | 0% | 0% | 0% | 0% | 0% | 9% | 0% | 9% | 0% | 0% | 0% | 0% | 0% | 0% | 4% | 100% | 0% | 0% | 0%
Cn1cc(-c2cnc(N)c3c(-c4ccc5c(c4)CCN5C(=O)Cc4ccccc4)csc23)cn1 [GSK2593074] | 6% | 8% | 6% | 2% | 4% | 9% | 98.3% | 0% | 4% | 0% | 0% | 0% | 0% | 0% | 15% | 11% | 28% | 7% | 10% | 14%
